Assay results: PubChem BioAssay AID1159580 (chemical genetic matrix, 2015)
Out of some 5,500 compounds screened, about 2,000 (36%) were called active. Another 18% or so got no clear call; they are omitted. No stated cut-off is given here; in the data, active means normalized growth mostly below about 0.91 (no sharp cut-off); inconclusive means no clear call, values can overlap the other calls; inactive means mostly above about 0.92. The list shows a part of the results.

Assay: chemical genetic growth profiling, strain panel (AID 1159580);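 further: tested at 20 µM; growth read once vehicle control cultures reached saturation at 30 °C; 1 = growth at the plate median or of vehicle wells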
Conditions: growth OD

Measured: normalized growth

CC1=C2[C@](C)(C=CC1=O)C[C@H](O)[C@H]1[C@H](C)C(=O)O[C@]21C
inactive: S. cerevisiae deletion strains, locus YAL013W, strain DEP1, stronger effect = lower value 1.01 | S. cerevisiae deletion strains, locus YBR021W, strain FUR4, stronger effect = lower value 1 | S. cerevisiae deletion strains, locus YBR229C, strain ROT2, stronger effect = lower value 1.01 | S. cerevisiae deletion strains, locus YCL029C, strain bik1, stronger effect = lower value 1.03 | S. cerevisiae deletion strains, locus YDL035C, strain GPR1, stronger effect = lower value 1.02 | S. cerevisiae deletion strains, locus YDL074C, strain BRE1, stronger effect = lower value 1.01 | S. cerevisiae deletion strains, locus YDL101C, strain DUN1, stronger effect = lower value 1.02 | S. cerevisiae deletion strains, locus YDL134C, strain PPH21, stronger effect = lower value 1.01 | S. cerevisiae deletion strains, locus YDL185W, strain tfp1, stronger effect = lower value 1.03 | S. cerevisiae deletion strains, locus YDL192W, strain arf1, stronger effect = lower value 1.04 | S. cerevisiae deletion strains, locus YDR101C, strain arx1, stronger effect = lower value 1.01 | S. cerevisiae deletion strains, locus YDR150W, strain NUM1, stronger effect = lower value 1.01 | S. cerevisiae deletion strains, locus YDR162C, strain NBP2, stronger effect = lower value 1.03 | S. cerevisiae deletion strains, locus YDR318W, strain mcm21, stronger effect = lower value 1.03 | S. cerevisiae deletion strains, locus YDR388W, stronger effect = lower value 1.02 | S. cerevisiae deletion strains, locus YDR502C, strain sam2, stronger effect = lower value 1.03 | S. cerevisiae deletion strains, locus YEL061C, strain CIN8, stronger effect = lower value 1.01 | S. cerevisiae deletion strains, locus YER110C, stronger effect = lower value 1.03 | S. cerevisiae deletion strains, locus YER155C, strain BEM2, stronger effect = lower value 1.01 | S. cerevisiae deletion strains, locus YER167W, strain BCK2, stronger effect = lower value 1.02 | S. cerevisiae deletion strains, locus YGL078C, strain dbp3, stronger effect = lower value 1.04 | S. cerevisiae deletion strains, locus YGL086W, strain mad1, stronger effect = lower value 1.02 | S. cerevisiae deletion strains, locus YGL248W, strain PDE1, stronger effect = lower value 1.01 | S. cerevisiae deletion strains, locus YGR078C, strain PAC10, stronger effect = lower value 1.01 | S. cerevisiae deletion strains, locus YGR135W, strain pre9, stronger effect = lower value 1.01 | S. cerevisiae deletion strains, locus YGR229C, strain SMI1, stronger effect = lower value 1.01 | S. cerevisiae deletion strains, locus YGR252W, strain gcn5, stronger effect = lower value 1.07 | S. cerevisiae deletion strains, locus YHR030C, strain SLT2, stronger effect = lower value 1.01 | S. cerevisiae deletion strains, locus YHR079C, strain IRE1 (second series), stronger effect = lower value 1.03 | S. cerevisiae deletion strains, locus YHR094C, strain hxt1, stronger effect = lower value 1.03 | S. cerevisiae deletion strains, locus YHR129C, strain ARP1, stronger effect = lower value 1.01 | S. cerevisiae deletion strains, locus YHR200W, strain rpn10, stronger effect = lower value 1.03 | S. cerevisiae deletion strains, locus YIL066C, strain RNR3, stronger effect = lower value 1.03 | S. cerevisiae deletion strains, locus YIL073C, strain SPO22, stronger effect = lower value 1.1 | S. cerevisiae deletion strains, locus YIL125W, strain kgd1, stronger effect = lower value 1.03 | S. cerevisiae deletion strains, locus YIR030C, strain dcg1, stronger effect = lower value 1.02 | S. cerevisiae deletion strains, locus YJL095W, strain BCK1, stronger effect = lower value 1.01 | S. cerevisiae deletion strains, locus YJL134W, strain LCB3, stronger effect = lower value 1 | S. cerevisiae deletion strains, locus YJL168C, strain set2, stronger effect = lower value 1.03 | S. cerevisiae deletion strains, locus YJL187C, strain SWE1 (second series), stronger effect = lower value 1.01 | S. cerevisiae deletion strains, locus YJR043C, strain POL32, stronger effect = lower value 1.02 | S. cerevisiae deletion strains, locus YJR075W, strain HOC1, stronger effect = lower value 1.02 | S. cerevisiae deletion strains, locus YKL009W, strain mrt4, stronger effect = lower value 1.04 | S. cerevisiae deletion strains, locus YKL068W, stronger effect = lower value 1.04 | S. cerevisiae deletion strains, locus YKL085W, strain MDH1 (second series), stronger effect = lower value 1.02 | S. cerevisiae deletion strains, locus YKL085W, strain MDH1, stronger effect = lower value 1.02 | S. cerevisiae deletion strains, locus YKL190W, strain CNB1, stronger effect = lower value 1.01 | S. cerevisiae deletion strains, locus YKR001C, strain vps1, stronger effect = lower value 1.03 | S. cerevisiae deletion strains, locus YLR039C, strain RIC1, stronger effect = lower value 1.07 | S. cerevisiae deletion strains, locus YLR058C, strain SHM2, stronger effect = lower value 1.02 | S. cerevisiae deletion strains, locus YLR102C, strain apc9, stronger effect = lower value 1.02 | S. cerevisiae deletion strains, locus YLR262C, strain YPT6, stronger effect = lower value 1.05 | S. cerevisiae deletion strains, locus YLR268W, strain sec22, stronger effect = lower value 1.02 | S. cerevisiae deletion strains, locus YLR330W, strain CHS5, stronger effect = lower value 1.01 | S. cerevisiae deletion strains, locus YLR342W, strain FKS1 (second series), stronger effect = lower value 1.02 | S. cerevisiae deletion strains, locus YLR371W, strain rom2, stronger effect = lower value 1.03 | S. cerevisiae deletion strains, locus YLR418C, strain cdc73, stronger effect = lower value 1.04 | S. cerevisiae deletion strains, locus YML016C, strain PPZ1, stronger effect = lower value 1.01 | S. cerevisiae deletion strains, locus YML032C, strain rad52, stronger effect = lower value 1.05 | S. cerevisiae deletion strains, locus YML124C, strain tub3, stronger effect = lower value 1.03 | S. cerevisiae deletion strains, locus YMR078C, strain ctf18, stronger effect = lower value 1.04 | S. cerevisiae deletion strains, locus YMR223W, strain ubp8, stronger effect = lower value 1.04 | S. cerevisiae deletion strains, locus YMR263W, strain SAP30, stronger effect = lower value 1 | S. cerevisiae deletion strains, locus YMR307W, strain GAS1, stronger effect = lower value 1.08 | S. cerevisiae deletion strains, locus YNL067W, strain RPL9B, stronger effect = lower value 1.01 | S. cerevisiae deletion strains, locus YNL128W, strain TEP1, stronger effect = lower value 1.02 | S. cerevisiae deletion strains, locus YNL153C, strain GIM3, stronger effect = lower value 0.999 | S. cerevisiae deletion strains, locus YNL233W, strain BNI4, stronger effect = lower value 1.01 | S. cerevisiae deletion strains, locus YNL250W, strain rad50, stronger effect = lower value 1.06 | S. cerevisiae deletion strains, locus YNL271C, strain bni1, stronger effect = lower value 1.03 | S. cerevisiae deletion strains, locus YNL298W, strain CLA4, stronger effect = lower value 1.03 | S. cerevisiae deletion strains, locus YNL307C, strain MCK1, stronger effect = lower value 1.04 | S. cerevisiae deletion strains, locus YNL322C, strain KRE1, stronger effect = lower value 1.02 | S. cerevisiae deletion strains, locus YNR052C, strain pop2, stronger effect = lower value 1.04 | S. cerevisiae deletion strains, locus YOL006C, strain TOP1, stronger effect = lower value 1.03 | S. cerevisiae deletion strains, locus YOL012C, strain htz1 0.937 | S. cerevisiae deletion strains, locus YOL147C, strain pex11, stronger effect = lower value 1.03 | S. cerevisiae deletion strains, locus YOR061W, strain CKA2, stronger effect = lower value 1.01 | S. cerevisiae deletion strains, locus YOR069W, strain VPS5, stronger effect = lower value 1 | S. cerevisiae deletion strains, locus YOR136W, strain idh2, stronger effect = lower value 1.03 | S. cerevisiae deletion strains, locus YOR144C, strain elg1, stronger effect = lower value 1.02 | S. cerevisiae deletion strains, locus YOR184W, strain ser1, stronger effect = lower value 1.04 | S. cerevisiae deletion strains, locus YOR316C, strain cot1, stronger effect = lower value 1.02 | S. cerevisiae deletion strains, locus YPL055C, strain LGE1, stronger effect = lower value 1.03 | S. cerevisiae deletion strains, locus YPL241C, strain CIN2, stronger effect = lower value 1.01 | S. cerevisiae deletion strains, locus YPR119W, strain clb2, stronger effect = lower value 1.03 | S. cerevisiae deletion strains, locus YPR141C, strain kar3, stronger effect = lower value 1.04 | S. cerevisiae deletion strains, locus YPR163C, strain tif3, stronger effect = lower value 1.02 | S. cerevisiae deletion strains, locus YPR167C, strain met16, stronger effect = lower value 1.02 | S. cerevisiae deletion strains, strain wtn01, stronger effect = lower value 1 | S. cerevisiae strains, strain wild type, stronger effect = lower value 1.02
